# Results from PubChem BioAssay AID1209 (Sanford-Burnham Center for Chemical Genomics, 2008).
# The campaign covered roughly 190,000 compounds. About 810 (0.43%) were called active. No stated cut-off is given here; in the data, active means inhibition above about 50%; inactive means the rest. Many of the other results were omitted from the sample, so actives are more common in it than they were.
# Biological target: Mannose-6-phosphate isomerase (Homo sapiens) (UniProt P34949)
# Assay: MPI enzyme activity inhibition – biochemical, fluorescence intensity, coupled assay, primary screen (AID 1209);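 further: plate controls were DMSO vehicle for no effect and wells lacking substrate for full effect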
# Conditions: purified PMI enzyme, at 20 µM, active compounds read high
# Sequence of Mannose-6-phosphate isomerase (Homo sapiens) (P34949 whole entry, looked up): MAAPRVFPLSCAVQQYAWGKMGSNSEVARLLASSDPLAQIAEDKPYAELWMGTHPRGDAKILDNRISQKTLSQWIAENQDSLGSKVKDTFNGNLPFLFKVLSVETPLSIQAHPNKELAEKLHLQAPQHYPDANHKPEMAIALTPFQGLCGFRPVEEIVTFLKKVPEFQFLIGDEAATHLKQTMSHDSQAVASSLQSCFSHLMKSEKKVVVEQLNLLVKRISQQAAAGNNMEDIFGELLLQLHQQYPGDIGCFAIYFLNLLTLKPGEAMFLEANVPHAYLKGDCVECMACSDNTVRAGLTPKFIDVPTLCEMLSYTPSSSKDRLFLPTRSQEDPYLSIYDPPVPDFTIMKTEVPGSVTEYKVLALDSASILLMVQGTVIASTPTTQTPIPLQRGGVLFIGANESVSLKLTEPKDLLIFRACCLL
row,Structure (SMILES),inhibition
1,Cc1cccc(N=C2NC(=O)c3cc([N+](=O)[O-])ccc32)c1,-1.4% (inactive)
2,O=C(N1CCCCCC1)n1c(Cc2ccccc2)nc2ccccc21,-0.4% (inactive)
3,COc1ccc2c(c1OC)C(=O)N(c1nccs1)C2,6.6% (inactive)
4,CCC(C)CCCCNC1=NCCS1 (stereo unspecified),-16.3% (inactive)
5,Cc1ccc(-c2nnc(SCC(=O)N/N=C/c3ccccc3C(=O)O)n2-c2ccccc2)cc1,-2.4% (inactive)
6,COc1ccc(C2(c3ccc(O)cc3O)CC(c3ccccc3Cl)NC(=S)N2)cc1 (stereo unspecified),11.9% (inactive)
7,CC(C)c1ccc(O)c(NC(=S)NC(=O)CCc2ccccc2)c1,12.8% (inactive)
8,COc1cc(-c2nnc(-c3cc(OC)c(OC)c(OC)c3)o2)cc(OC)c1OC,7.6% (inactive)
9,COc1ccc(OCc2nnc(SCC(=O)N(C)Cc3ccccc3)n2N)cc1,50.1% (active)
10,CC(C)c1ccc(NC(=O)C2CC(=O)N=C(N)S2)cc1 (stereo unspecified),7.7% (inactive)
11,COC(=O)C1=C(C(=O)OC)SC2(S1)C(C(=O)OC)=C(C(=O)OC)SC1=C2c2cc(C)cc(C)c2NC1(C)C,18.1% (inactive)
12,Cc1ccc(C(C(=O)NC2CCCCC2)N2CCC3(CC2)OCCO3)cc1 (stereo unspecified),1.6% (inactive)
13,COCCNC(=S)Nc1ccc([N+](=O)[O-])cc1C,2% (inactive)
14,Cc1nc(SCC(=O)c2ccc(F)cc2)n[nH]1,-6.3% (inactive)
15,O=C(O)CC(=O)Nc1ccccc1C(=O)O,0.5% (inactive)
16,COc1cc(C(=S)N2CCCC2)ccc1O,-0.7% (inactive)
17,Cc1ccc(OC(=O)c2cccc(C(=O)Oc3ccc(C)cn3)n2)nc1,51.5% (active)
18,O=C(CS(=O)(=O)c1ccc(Cl)cc1)NCCS(=O)(=O)c1ccc(Cl)cc1,59.5% (active)
19,CCc1nnc(NC(=O)CSc2nnc(CNc3ccc(Cl)cc3)o2)s1,9.1% (inactive)
20,NC(=O)CNc1n[nH]c(=S)[nH]c1=O,-27.7% (inactive)
21,COc1ccc(NC(=O)Nc2ccc3nccnc3c2)cc1,-6.9% (inactive)
22,CN(C)NC(=S)Nc1ccc2nc(-c3ccccn3)c(-c3ccccn3)nc2c1,-8.4% (inactive)

row,Structure (SMILES),inhibition
1,CN(C)CCCN(C(=O)c1cc2ccccc2oc1=O)c1nc2c(F)cccc2s1,7.5% (inactive)
2,COc1ccc2c(C)c(Cc3ccccc3)c(=O)oc2c1OC,0.7% (inactive)
3,Cc1c(Nc2cc(N3CCOCC3)c3nonc3c2[N+](=O)[O-])c(=O)n(-c2ccccc2)n1C,19.4% (inactive)
4,NC1=Nc2cccc3cccc1c23,12.8% (inactive)
5,Cc1cc(C)c2nc3s/c(=C/c4ccccc4)c(=O)n3c2c1,57.6% (active)
6,CCOc1ccc(NC(=O)NCC2CCN(c3ccc(OC)cc3)C2)cc1 (stereo unspecified),23.3% (inactive)
7,CCOC(=O)c1c(-c2ccc(C)cc2)cn2ccccc12,-10.2% (inactive)
8,CCOc1cc(S(=O)(=O)N2CCCC2)ccc1Cl,-1.7% (inactive)
9,CC(=O)Nc1c(O)c2ccccc2[nH]c1=O,20.2% (inactive)
10,CCc1cc2c(C)cc(C)cc2nc1SCC(=O)Nc1cc(C)on1,2.3% (inactive)
11,Cc1oc2cc(O)ccc2c(=O)c1Oc1ccccc1,9.2% (inactive)
12,O=[N+]([O-])c1ccccc1NC(=S)N/N=C/c1ccc(O)c(O)c1,54.1% (active)
13,CC1(C)Cc2nc3sc4c(=O)n(Cc5ccccc5)cnc4c3cc2CS1,-8.6% (inactive)
14,Oc1ccc(/C=N/Nc2nc(N3CCCC3)nc(N3CCCC3)n2)cc1O,57.6% (active)
15,O=C(CSc1nc2ccccc2o1)NCC(=O)c1ccccc1,10.6% (inactive)
16,Cc1ccc2c(nc3s/c(=C/c4cccs4)c(=O)n32)c1C,-7.9% (inactive)
17,COC(=O)c1c(-c2ccco2)csc1NC(=O)C1CC=CCC1C(=O)O (stereo unspecified),51.4% (active)
18,Cc1occc1C(=O)NNC(=O)C1CCCCC1,20.4% (inactive)
19,Cn1c(=O)cc(-c2ccccc2)c2ccccc21,1.5% (inactive)
20,Cc1ccc(NC(=O)NC2C(NC(=O)Nc3ccc(C)cc3)N(C)C(=O)N2C)cc1 (stereo unspecified),9.5% (inactive)
21,NC(=O)c1c(NC(=S)Nc2ccc(F)cc2)sc2c1CCCC2,18.7% (inactive)
22,Clc1ss/c(=N\c2ccccn2)c1Cl,-30.7% (inactive)

row,Structure (SMILES),inhibition
1,Cc1ccc(/C=C2/SC(=S)N(CCCC(=O)Nc3ccc(O)cc3)C2=O)cc1,22.7% (inactive)
2,OC(CNCc1ccccc1Cl)C(F)(F)F (stereo unspecified),5.4% (inactive)
3,Cc1cc(=O)c2ccccc2s1,-2.5% (inactive)
4,N#CC1=C2SCN(Cc3ccco3)CN2C(=O)CC1c1ccc(Cl)cc1 (stereo unspecified),28.7% (inactive)
5,Cc1ccc(C)c(NC(=O)CSc2ccc(-c3ccco3)nn2)c1,8.2% (inactive)
6,Cc1ccc(-c2nnc(CSc3nc4cc5c(cc4cc3C)OCO5)o2)cc1,15.5% (inactive)
7,CC(C)CC(=O)Nc1cccc(NC(=O)CC(C)C)n1,-6.8% (inactive)
8,O=C(NCCCn1ccnc1)c1cc(-c2ccc(Br)cc2)on1,-3.5% (inactive)
9,Cc1nc2ccc(Nc3nc4cc(S(=O)(=O)N5CCOCC5)ccc4o3)cc2s1,64.5% (active)
10,CCOC(=O)C1CC(c2ccccc2)=NNC1=O (stereo unspecified),-6.5% (inactive)
11,c1ccc(Cc2nnc3n2N=C(c2ccccc2)CS3)cc1,13.3% (inactive)
12,COc1ccc(NC(=S)Nc2cccc(S(=O)(=O)N3CCCCC3)c2)cc1,1.3% (inactive)
13,Cc1ccc(C2CC(=O)N3CN(Cc4ccco4)CSC3=C2C#N)cc1 (stereo unspecified),29.7% (inactive)
14,CN(C)C(=O)COc1ccc(Br)cc1,8.1% (inactive)
15,CN1Cc2sc(N)c(C#N)c2CC1(C)C,-8.4% (inactive)
16,COC(=O)c1ccc(C2C(Oc3ccccc3)C(=O)N2CCc2ccc(OC)c(OC)c2)cc1 (stereo unspecified),-2.9% (inactive)
17,O=C(C1CCN(S(=O)(=O)c2cccc3nsnc23)CC1)N1CCn2c1nc1ccccc12,8.5% (inactive)
18,CSC1=N/C(=C\c2cccc(F)c2)C(=O)S1,-4.9% (inactive)
19,NC(=S)N/N=C/c1cc([N+](=O)[O-])ccc1Cl,-2.2% (inactive)
20,CCOc1cc(CNc2ccc3[nH]c(=O)[nH]c3c2)ccc1OCC(=O)NC(C)(C)C,75% (active)
21,CCN(CC)C(=O)c1ccc(/C=C/c2c[nH]c3ccccc23)[n+](C)c1,8.9% (inactive)
22,O=C(N/N=C/c1ccc(-c2ccccc2[N+](=O)[O-])o1)c1cncc(Br)c1,33.3% (inactive)
